Gli-Sufu antag – Gli-Sufu pathway antagonists, primary screen, luciferase luminescence, Sufu-KO-LIGHT cells, uHTS | inhibition, % at 5 µM | Sufu-KO-LIGHT fibroblasts, Gli luciferase reporter luminescence | AID 588413, 2011 | actives 0.74% (n = 340,000);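 active = inhibition above about 55%, limit read from the data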;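 note: 0% = DMSO-treated cells and 100% = wells with medium but no cells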
GRIN3A LBD mod – binders of NR3A ligand-binding domain, primary screen, biophysical, differential scanning fluorimetry, uHTS; NR3A LBD differential scanning fluorimetry, Tm shift; 0% = protein alone, 100% = glycine-bound protein; Tm shift relative to glycine control, % at 25 µM; actives 2.5% (n = 340,000); AID 1259313, 2017;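 active = melting temperature shift of at least 10% of the positive control shift, at one fixed dose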
Mdm2 MdmX PPI – inhibitors of human Mdm2-MdmX association, primary screen, cell-based, luminescence, split luciferase, SaOS-2, uHTS. SaOS-2 split-luciferase Mdm2/MdmX complementation. AID 485346, 2010. actives 3% (n = 330,000). inhibition, % at 8 µM;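 active = inhibition of at least 50% at 8 µM in the primary screen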
Target sequence (O15151 whole entry, looked up): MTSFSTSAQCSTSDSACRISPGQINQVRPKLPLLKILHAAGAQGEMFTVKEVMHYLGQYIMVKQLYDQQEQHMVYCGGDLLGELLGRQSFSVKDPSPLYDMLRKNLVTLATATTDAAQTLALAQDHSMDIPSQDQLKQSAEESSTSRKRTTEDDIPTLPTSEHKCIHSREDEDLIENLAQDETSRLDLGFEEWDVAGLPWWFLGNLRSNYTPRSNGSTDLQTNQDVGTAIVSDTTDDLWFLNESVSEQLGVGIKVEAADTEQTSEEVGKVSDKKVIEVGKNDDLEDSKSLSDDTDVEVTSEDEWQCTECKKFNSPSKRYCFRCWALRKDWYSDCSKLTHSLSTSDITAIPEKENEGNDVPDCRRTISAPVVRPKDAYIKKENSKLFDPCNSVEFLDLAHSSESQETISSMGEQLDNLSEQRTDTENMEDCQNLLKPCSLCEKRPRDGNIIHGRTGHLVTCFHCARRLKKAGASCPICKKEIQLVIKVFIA
Target sequence (Q00987 whole entry, looked up): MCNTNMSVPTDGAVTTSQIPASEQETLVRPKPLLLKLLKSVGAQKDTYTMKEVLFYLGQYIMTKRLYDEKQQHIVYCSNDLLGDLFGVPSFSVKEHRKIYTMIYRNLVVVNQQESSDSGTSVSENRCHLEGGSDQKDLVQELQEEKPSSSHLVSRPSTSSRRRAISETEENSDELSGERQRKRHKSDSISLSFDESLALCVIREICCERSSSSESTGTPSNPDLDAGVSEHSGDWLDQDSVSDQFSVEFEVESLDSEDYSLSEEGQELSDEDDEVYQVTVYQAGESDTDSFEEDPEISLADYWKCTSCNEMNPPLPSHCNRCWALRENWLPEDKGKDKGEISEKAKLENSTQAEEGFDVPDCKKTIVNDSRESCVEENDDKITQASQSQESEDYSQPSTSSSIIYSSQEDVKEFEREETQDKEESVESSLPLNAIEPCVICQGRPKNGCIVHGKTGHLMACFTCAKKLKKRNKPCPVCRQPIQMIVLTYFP
MPTP inh – mitochondrial permeability transition pore inhibitors, primary screen, biochemical, isolated mouse mitochondria, absorbance | Ca2+ swelling absorbance, 30 min | inhibition, % at 10 µM | AID 602449, 2012 | actives 1.4% (n = 360,000);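 active = inhibition of 50% or more, scaled per plate between neutral and stimulator controls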;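 note: 0% = DMSO wells given calcium and 100% = 1 mM EGTA wells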
CSC inhib – cancer stem cell viability inhibitors, primary screen, luminescence; cancer stem cell-like cells viability; inhibition, % at 7.5 µM; actives 1.1% (n = 300,000); in the data active = inhibition above about 75%; inconclusive = no clear call, values can overlap the other calls; tested in HMLE shEcad cells
Beta apoptosis – inhibitors of cytokine-induced beta cell apoptosis, primary screen, luminescence | INS-1E cytokine-induced death, ATP luminescence, 48 h; percent of positive-control rescue, neutral wells zero | AID 435005, 2010 | protection from apoptosis, % (concentration not given with the values) | actives 0.8% (n = 300,000);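 active = Every replicate reaches about 75%, or at least half do and their mean reaches it too, limit read from the data; inconclusive = At least half of replicates reach the limit but their mean does not; inactive = Under half of replicates reach the limit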;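 note: 0% = cytokine-treated negative control wells and 100% = positive control rescue; higher means more ATP so stronger rescue from cytokine killing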
Mdm2-MdmX conf – Mdm2-MdmX complex disruptors, retested hits, confirmation, luminescence, single concentration. AID 489028, 2010. actives 55% (n = 10,000). Mdm2-MdmX binding, luminescent assay. shares compounds with Mdm2 MdmX PPI. inhibition, % at 8 µM; in the data active = inhibition above about 40%
Full FLuc ctr – full-length luciferase signal inhibition, confirmation, counter-screen for Mdm2/MdmX interaction inhibitor project, cell-based, single concentration, SaOS-2; shares compounds with Mdm2 MdmX PPI; SaOS-2 full-length luciferase counterscreen, luminescence; inhibition, % at 8 µM; actives 77% (n = 6,200);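 active = mean inhibition at 8 µM reaching about 37%, which flags the compound as non-specific, limit read from the data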;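 note: p53-null SaOS-2 cells with luciferase driven by a doxycycline-inducible promoter; compound on cells about two nights before reading with doxycycline added after day one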
Numbers without * were called inactive; ? = inconclusive; / = not tested or not shown. Hits are enriched below; roughly 6.6% of the tested compounds scored in any of these assays.

SMILES | Gli-Sufu antag | GRIN3A LBD mod | Mdm2 MdmX PPI | MPTP inh | CSC inhib | Beta apoptosis | Mdm2-MdmX conf | Full FLuc ctr
O=C(O)/C=C\c1cc2c(cc1[N+](=O)[O-])OCO2 | 5.2 | 0.2 | -5.7 | -0.9 | 6.7 | -7.6 | / | /
COc1cc(O)c(CC=C(C)C)c(O)c1C(=O)CCc1ccc(O)cc1 | 8.6 | 18.6* | 55.2* | 8.9 | -6.1 | / | 2.8 | /
Clc1ccc(N2CCN(c3ncnc4c3oc3ccccc34)CC2)cc1 | 5.4 | 0.3 | 57.9* | 38.4 | 12.7 | -4.9 | 10.1 | /
O=[N+]([O-])c1ccc(/C=N/Nc2nc(-c3ccccc3)c3cc(Br)ccc3n2)o1 | 21.8 | -7.0 | 33.7 | 2.3 | -3.8 | -0.3 | / | /
CCOc1cc(/C=N/N=C(\N)c2nonc2N)cc(Br)c1OCc1cccc2ccccc12 | -12.3 | 1.1 | 69.1* | 1.6 | 15.1 | 24.3 | 59.4* | 33.4
COc1ccccc1NC(=O)c1cc(-c2cc(OC)c(OC)c(OC)c2)nc2ccccc12 | 20.4 | 1.0 | 54.7* | -0.1 | 24.7 | 9.4 | 28.9 | /
CCN1C(=O)[C@@H]2[C@@H](c3ccc(-c4ccc(Cl)c(Cl)c4)c(OC)c3)N3CCCC[C@@]3(C(=O)OC)[C@@H]2C1=O | 10.4 | 0.6 | 52.9* | 1.8 | 16.3 | 14.0 | 17.1 | /
CC1CCN(CC(=O)Nc2ccc(S(=O)(=O)N3CCC(C)CC3)cc2)CC1 | -11.0 | -3.2 | 45.9 | -0.3 | 35.4 | 0.7 | / | /
Cc1cc(Oc2ncccc2[N+](=O)[O-])c2cc(Cl)ccc2n1 | 7.7 | 2.7 | 56.3* | 2.3 | 2.4 | -5.6 | 8.7 | /
O=C(c1ccccc1Cl)N1N=C(c2ccc(Br)cc2)CC1c1nc2ccccc2[nH]1 (stereo not given) | 13.6 | -3.3 | 71.0* | 2.3 | 16.4 | 0.8 | 50.2* | 89.8*
S=C(NCCc1ccccn1)Nc1ccc(Cl)c(Cl)c1 | -4.0 | -2.0 | 5.0 | 16.9 | 11.7 | -5.6 | / | /
O=C1OCC(c2ccc(Cl)s2)=C1c1ccccc1[N+](=O)[O-] | 5.1 | 1.2 | 14.2 | 0.5 | -11.7 | 1.8 | / | /
CCCCCCSc1cccc(-c2nc3ccc(C)cn3c2NC2CCCCC2)c1 | -1.5 | -21.6 | 25.1 | 1.8 | 59.8 | 1.2 | / | /
O=C(Cc1cccs1)Nc1ccc(F)c(S(=O)(=O)N2CCOCC2)c1 | -13.7 | -0.9 | -6.8 | -1.9 | / | / | / | /
O=C(CSc1nc2nn(-c3ccccc3)c(=O)c-2c2n1CCCCC2)Nc1ccccc1[N+](=O)[O-] | -2.8 | -6.1 | 12.5 | -3.1 | / | / | / | /
CCOCCCn1c(=S)[nH]c2cc(C(=O)N3CCN(c4ccccc4)CC3)ccc2c1=O | -8.1 | -1.2 | 6.9 | -2.3 | -5.7 | 6.3 | / | /
CC1=C(C(=O)OCc2ccc3c(c2)OCO3)C(c2ccccc2)NC(=O)N1 (stereo not given) | -13.9 | -5.8 | 87.0* | 4.1 | 42.0 | -15.4 | 90.9* | 51.5*
O=C(NCc1ccc(F)cc1)c1ccncc1 | 1.1 | -1.0 | -23.0 | -0.5 | 4.7 | -7.8 | / | /
C=CCC[C@@H](Cc1ccc(F)cc1)C(=O)OC[C@H](Cc1c[nH]c2ccccc12)NC(=O)[C@H](CC=C)CC(=O)NCCO | 1.8 | -3.8 | 54.3* | 1.0 | / | 8.5 | 15.6 | /
CC(=O)OC[C@]12CC[C@H]3[C@@](C)(CC[C@H]4C(C)(C)CCC[C@]34C)[C@@H]1C[C@H](C1=CC(=O)O[C@H]1OC(C)=O)O2 | / | / | 90.7* | / | 106.7* | 9.5 | 23.1 | /
COc1ccccc1OCC(=O)NC1CCSc2ccccc21 (stereo not given) | 8.6 | -0.2 | 14.5 | -0.1 | / | 4.4 | / | /
CCOC(=O)CSC1=Nc2ccccc2C2=NC(CC(=O)NCc3ccccc3)C(=O)N12 (stereo not given) | 4.8 | -0.9 | 1.4 | 0.2 | -7.8 | -1.7 | / | /
Cc1ccc(-c2[nH]c3ccccc3c2C(C[N+](=O)[O-])c2ccco2)cc1 (stereo not given) | 11.3 | 0.6 | 63.3* | 0.2 | / | 25.5 | 22.6 | /
COc1ccccc1-c1sc2ccccc2c1-c1ccc(OCCN2CCCCC2)cc1 | -4.8 | 7.4 | 66.6* | -0.9 | / | / | 44.1* | 55.1*
Cc1c(Cl)cccc1NC(=S)N=Nc1c(O)n(CN2CCOCC2)c2ccccc12 | -8.1 | 9.8 | 81.9* | 8.0 | 60.6 | 45.6 | 63.1* | 51.4*
SMILES | Gli-Sufu antag | GRIN3A LBD mod | Mdm2 MdmX PPI | MPTP inh | CSC inhib | Beta apoptosis | Mdm2-MdmX conf | Full FLuc ctr
Cc1ccccc1OC(C)C(=O)Nc1ccc(S(=O)(=O)Nc2nccs2)cc1 (stereo not given) | -9.6 | -12.9 | 26.4 | 2.8 | 4.2 | 1.4 | / | /
Cc1cccc(NCc2ccc(O)c3ncccc23)c1 | -2.5 | -8.6 | 76.7* | 2.1 | 32.7 | 6.1 | 74.2* | 43.0*
O=C(COc1cccc(F)c1)Nc1nc(-c2ccccn2)cs1 | / | / | / | -0.8 | / | / | / | /
COc1cccc(C2c3cc4c(cc3OC(C)(N3CCCC3)C2C)OCO4)c1O (stereo not given) | 14.8 | -1.4 | / | 0.3 | / | / | / | /
COC(=O)C1(C)CCCC2(C)C3CCC(C(C)C)C(CO)C3C(CO)CC12 (stereo not given) | / | / | / | 0.0 | / | / | / | /
CC1=C(C)CC(C(=O)NCCc2ccc(F)cc2)C(C(=O)O)C1 (stereo not given) | -6.8 | 2.4 | 15.2 | -0.6 | -10.6 | -10.5 | / | /
CC(NC(=O)CSc1nc2sc3c(c2c(=O)n1-c1ccccc1)CCCC3)c1ccccc1 (stereo not given) | 13.6 | -6.7 | 51.1* | 2.3 | / | / | 23.4 | /
CC(C)C(NC(=O)CN(c1ccc2c(c1)OCCO2)S(=O)(=O)c1ccccc1)C(C)C | -2.3 | 1.5 | 1.7 | 2.4 | 1.2 | 1.4 | / | /
CN1CCN(C(c2ccccc2)c2ccc(Cl)cc2)CC1 (stereo not given) | 12.8 | 3.3 | 36.1 | 38.2 | -0.4 | 5.8 | / | /
ON=C1c2cc(OCCN3CCCCC3)ccc2-c2ccc(OCCN3CCCCC3)cc21 | 16.8 | -0.1 | 96.7* | 5.0 | -14.8 | 13.7 | 70.0* | 91.0*
C/C(=N\NC(=O)c1ccc2c(c1)OCCO2)c1ccccc1 | -48.8 | 2.9 | 71.3* | 4.1 | 23.5 | -1.9 | -12.9 | /

High-throughput results deposited in PubChem BioAssay by several laboratories.
